Data taken from PubChem BioAssay AID624171 (National Center for Advancing Translational Sciences (NCATS), 2012).
The whole screen tested about 410,000 compounds, of which about 1,200 (0.29%) were called active. Another 2% or so got no clear call; they are omitted. Many of the other results were omitted from the sample, so actives are more common in it than they were. A number with no mark means an inactive call. The call rests on the fitted dose curve; in most records, active means well fitted activation curve with a large enough effect; inconclusive means small, poorly fitted or top-dose-only effect; inactive means flat fitted curve, though single readings scatter.

Test: qHTS of Nrf2 Activators; further: nearly all actives have a fitted effect of over 65% in size; on activation: % of control where 0% means no effect
Details: AREc32 ARE-luciferase reporter (MCF7-derived line), luminescence, 24 h; series mostly up to 46.1 µM; activation: at the top concentration
Source text: Many diseases have some form of oxidative stress injury and ties to inflammation, causing a host of problems for the patient. The antioxidant response element (ARE) plays an important role in alleviating the harmful effects of oxidative stress. The antioxidant response element (ARE) is a transcriptional regulatory element involved in the activation of genes coding for a number of antioxidant proteins and detoxifying enzymes. These enzymes work in concert to protect tissues from oxidative insults and chemical toxicities in human hepatocytes and immune cells. The protective effects of ARE activation are primarily triggered through Nrf2 (NF-E2-related factor) binding to and activating AREs. It is known that Nrf2 controls the production of over 250 antioxidant and detoxification proteins (Hu et al., 2006), thereby protecting tissues by increasing cellular antioxidant content and suppressing inflammatory signaling pathways. The transcription factor Nrf2 is a central link between oxidative chemicals, such as phenolic antioxidants and electrophilic compounds, and the activation of ARE. Nrf2 levels are constitutively low as a consequence of its interaction with Keap1, which targets its degradation (Zipper and Mulcahy, 2002). Electrophiles react with key cysteine residues in Keap1, releasing Nrf2 and allowing its translocation to the nucleus. Once within the nucleus, Nrf2 complexes with coactivators such as p300, and binds to the AREs to induce gene transcription of cytoprotective enzymes, resulting in the prevention of toxicity. Activation of Nrf2 protects tissues by increasing cellular antioxidant content and suppressing inflammatory signaling pathways. Identifying novel and potent Nrf2 activators by using the AREc32 cell line to detect ARE activation by small molecules will lead to the identification and development of probes to study protective pathways in multiple tissues. These specific probes are essential to study the ARE pathway, and eventually to determine whether this pathway does activate genes that could protect against a host of diseases, including cardiovascular diseases, obesity, diabetes, Alzheimer's, and Parkinson's disease.
This project's aim is to identify novel and potent Nrf2 activators by using the AREc32 cell line to detect ARE activation by small molecules, which will lead to the identification and development of probes to study the ARE pathway.
NIH Chemical Genomics Center [NCGC]
NIH Molecular Libraries Probe Centers Network [MLPCN]
Assay Submitter (PI): Curtis Klaassen, University of Kansas Medical Center
5 uL of 1000 cells/well of AREc32_Fluc cells are seeded into 1536-well plate in OPTI-MEM medium with 5% FBS. The plates are incubated overnight at 37 deg C with 5% CO2. Then through pin tool transfer, 23 nL of compounds are added to each well before a 24 hr incubation at 37 deg C with 5% CO2. After the addition of 2.5 uL of Steady-Glo. the plates are kept at RT for 30 min, before they are read on the ViewLux.
Potency means the concentration at half of the fitted maximal effect.

SMILES | Potency | activation
N#CC1=C(N)Oc2c(c(=O)oc3ccccc23)C1c1ccccc1OC(=O)c1cccs1 (stereo not given) | 11.2 µM (active) | –
CCNc1nc2[nH]c(=O)c3c(c2s1)OC(N)=C(C#N)C3c1cccs1 (stereo not given) | – | 2.92%
COc1ccc(C2C=C(C)Oc3c2c(=O)oc2ccccc32)cc1OC (stereo not given) | – | -1.49%
Cc1ccc(-n2c(/C=C/c3cccc(C(F)(F)F)c3)nc3ccccc3c2=O)cc1 | – | 3.6%
Cc1cccc(Cn2cccc(C(=O)Nc3ccc4c(c3)OCCO4)c2=O)c1 | – | -0.518%
